From PubChem BioAssay (Tox21)
Active and inactive are the calls of the source. Calls come from the whole dose curve; as a rule, active = well fitted curve in the direction sought with a large enough effect in the repeat runs; inconclusive = weak or mixed curves; inactive = flat fitted curve, though single readings scatter.

Assay: qHTS assay to test for compound auto fluorescence at 460 nm (blue) in HEK293 cells (AID 720678)
Settings: blue autofluorescence 405/460 nm; series mostly up to 91.3 µM; fluorescence, % of triamterene: at the top concentration
Excerpt: National Center for Advancing Translational Sciences [NCATS]
NIH Chemical Genomics Center [NCGC]
U.S. Environmental Protection Agency [EPA]
National Institutes of Environmental Health Sciences [NIEHS]
National Toxicology Program [NTP]
U.S. Food and Drug Administration [FDA]
Compound auto fluorescence often interferes with screening of the compound library against various biological targets and signaling pathways. Some of these compounds may have fluorophoric properties. Such properties may interfere with the assay outputs resulting in false positives and/or negatives. To decrease such complications and ensure the compound activities are relevant in terms of biological response, the Tox21 10K compound library was screened for auto fluorescence.
From the fluorophores used as reporter signals in our screening assays, the auto fluorescence equivalencies of compounds against three fluorophores have been evaluated: Triamterene, Fluorescein and Rose Bengal sodium for blue, green and red fluorescence, respectively. The fluorescence intensities were measured using Excitation/Emission wavelengths at 405/460nm, 485/535nm and 540/590nm for blue, green and red labels, respectively. This assay includes the blue fluorescence data.
Tox21 Assay Protocol Summary:
2,000 HEK293 cells in 5 uL of culture medium containing 10% dialyzed FBS per well were dispensed into black wall/clear bottom 1536-well plates using a Multidrop Combi Dispenser (Thermo Scientific). The assay plates were incubated for 4-5 hr at 37C to allow cell attachment to the well bottom, followed by the transfer of 23 nL compound or DMSO vehicle by a pintool work station (Kalypsys, San Diego, CA). After the assay plates were incubated overnight at 37C and 5% CO2, fluorescence intensities in the assay plates were measured by an Envision (PerkinElmer, Shelton, CT) plate reader using three labels for measuring blue, green and red fluorescence at […] 460, 535 and 590nm respectively.
% is set by controls: 0 for no effect and ±100 for the full control effect; potency is the fitted concentration of half-maximal effect; tags give direction and shape of the fitted curve or compound fluorescence and quenching.

Row | SMILES | fluorescence, % of triamterene | Potency
1 | CC(C)=CCC1=C(O)c2ccccc2C(=O)C1=O | -0.366% (inactive) | –
2 | CC1(C)CC(O)CC(C)(C)N1 | -0.0438% [at 95.7 µM] (inactive) | –
3 | CC(CO)Oc1ccccc1 (stereo not given) | 0.0335% [at 95.7 µM] (inactive) | –
4 | OC1CCC(C2CCCCC2)CC1 (stereo not given) | -0.111% (inactive) | –
5 | CCO[C@@H]1O[C@H](C(COCc2ccccc2)OCc2ccccc2)[C@H](OCc2ccccc2)[C@H]1O (stereo not given in full) | -0.0314% [at 18.6 µM] (inactive) | –
6 | CCCCCCCC/C=C\CCCCCCCCN | 0.0658% [at 46 µM] (inactive) | –
7 | Cc1ccc(N/N=c2\c(=O)cc/c(=N\Nc3ccc(S(=O)(=O)O)cc3)c2=O)c(C)c1 | -0.676% (inactive) | –
8 | COC(=O)C1=C(C)NC(C)=C(C(=O)OCCN2CCN(C(c3ccccc3)c3ccccc3)CC2)C1c1cccc([N+](=O)[O-])c1 (stereo not given) | -0.214% [at 46 µM] (inactive) | –
9 | C=CCCC(=O)/C=C/C1C(C)=CCCC1(C)C (stereo not given) | 0.0193% (inactive) | –
10 | C[C@H]1NCc2cc(-c3ccc4c(=O)c(C(=O)O)cn(C5CC5)c4c3OC(F)F)ccc21 | 0.446% [at 46 µM] (inactive) | –
11 | CN(C)c1ccc(C(=C2C=CC(=[N+](C)C)C=C2)c2ccc(N(C)C)cc2)cc1 | – | inactive
12 | Nc1ccc(Oc2ccc(Cl)cc2)cc1 | -0.0663% (inactive) | –
13 | COc1ccc(NC(=O)CC(C)=O)cc1 | -0.0551% (inactive) | –
14 | CCCCOC(=O)CC | 0.0529% (inactive) | –
15 | CCCCC/C=C\C/C=C\CCCCCCCC(=O)O | – | inactive
16 | CC(=O)Oc1cc2c(s1)CCN(C(C(=O)C1CC1)c1ccccc1F)C2 (stereo not given) | 0.555% [at 46 µM] (inactive) | –
17 | COC(C)=O | – | inactive
18 | CCCCCCCCCCCCOCCOCCOCCOCCOCCOCCOCCOCCOCCO | 0.0465% [at 46 µM] (inactive) | –
19 | O=C1CCc2ccc(OCCCCN3CCN(c4cccc(Cl)c4Cl)CC3)cc2N1 | 0.143% [at 46 µM] (inactive) | –
20 | O=C1c2ccccc2C(=O)N1SC1CCCCC1 | – | inactive

Row | SMILES | fluorescence, % of triamterene | Potency
21 | O=C1OC2(c3ccc(O)cc3Oc3cc(O)ccc32)c2ccc(N=C=S)cc21 | -0.422% [at 95.7 µM] (inactive) | –
22 | Cc1ccc(C)cc1 | 0.0145% (inactive) | –
23 | Cl[Si](Cl)(c1ccccc1)c1ccccc1 | 0.09% [at 95.7 µM] (inactive) | –
24 | CCOc1ccc2ccccc2c1C(=O)N[C@@H]1C(=O)N2[C@@H]1SC(C)(C)[C@@H]2C(=O)O | 0.458% [at 18.6 µM] (inactive) | –
25 | O=C(c1ccc(O)c(O)c1)c1ccc(O)cc1O | – | 31.6 µM [fluorescent] (active)
26 | CNc1ccc([N+](=O)[O-])cc1 | -0.436% (inactive) | –
27 | OC12N=C(c3ccccc3)SC1Cc1cc(Cl)ccc12 (stereo not given) | 0.2% (inactive) | –
28 | CC(C)Cn1cnc2c(N)nc3ccccc3c21 | -0.143% [at 46 µM] (inactive) | –
29 | CN1CCN2c3ccccc3Cc3ccccc3C2C1 (stereo not given) | 0.0066% [at 46 µM] (inactive) | –
30 | CCCCCCCC | 0.0816% (inactive) | –
31 | O=C(O)c1cccc(C(F)(F)F)c1 | -0.34% (inactive) | –
32 | CC(=O)[C@H]1CC[C@H]2[C@@H]3CCC4=CC(=O)CC[C@]4(C)[C@H]3CC[C@]12C | – | inactive
33 | COc1cc(S(=O)(=O)O)c(C)cc1N=Nc1c(O)ccc2cc(S(=O)(=O)O)ccc12 | -0.821% (inactive) | –
34 | Cc1cc(C(C#N)c2ccc(Cl)cc2)c(Cl)cc1NC(=O)c1cc(I)cc(I)c1O (stereo not given) | -0.0672% [at 46 µM] (inactive) | –
35 | CCc1ccc(Br)cc1 | -0.381% [at 95.7 µM] (inactive) | –
36 | CCN1C(=O)c2ccccc2C1Nc1ccc(OCCN2CCCCC2)cc1 (stereo not given) | 0.263% [at 46 µM] (inactive) | –
37 | CCCCNS(=O)(=O)c1ccc(C)cc1 | 0.0132% (inactive) | –
38 | CCC(C)(CCC(C)C)C(=O)[O][Sn]([CH3])([CH3])[O]C(=O)C(C)(CC)CCC(C)C (stereo not given) | -0.0157% (inactive) | –
39 | S=c1nccc[nH]1 | -0.0413% (inactive) | –
40 | Cc1cc(-c2ccc(N=Nc3cc(S(=O)(=O)O)c4ccccc4c3N)c(C)c2)ccc1N=Nc1cc(S(=O)(=O)O)c2ccccc2c1N | -0.0316% (inactive) | –
